Laboratory results taken from PubChem BioAssay AID782 (Emory University Molecular Libraries Screening Center, 2007).
Among all 220,000 compounds or so, about 800 (0.36%) were called active. The sample holds actives, similar compounds and a random draw of the others, so the mix is not that of the screen. Unmarked numbers belong to inactive results.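 How the source made its calls: active means inhibition above about 30% (limit read from the data); inactive means the rest.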

The compounds below were run against Eukaryotic translation initiation factor 4E (Mus musculus) + Eukaryotic translation initiation factor 4 gamma 1 (Homo sapiens) (UniProt P63073+Q04637) (assay: blockers of eIF4G binding by eIF4E – biochemical, uHTS, TR-FRET, eIF4GI fragment, primary screen (AID 782;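 further: 0% = full FRET control wells and 100% = background wells lacking eIF4GI fragment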)). Conditions: TR-FRET eIF4E-eIF4GI(517-606) binding, 2 h; at 21.7 µM; stronger effect = higher value.
Sequence of Eukaryotic translation initiation factor 4E (Mus musculus) + Eukaryotic translation initiation factor 4 gamma 1 (Homo sapiens) (P63073 whole entry, looked up, the tested form may be a part): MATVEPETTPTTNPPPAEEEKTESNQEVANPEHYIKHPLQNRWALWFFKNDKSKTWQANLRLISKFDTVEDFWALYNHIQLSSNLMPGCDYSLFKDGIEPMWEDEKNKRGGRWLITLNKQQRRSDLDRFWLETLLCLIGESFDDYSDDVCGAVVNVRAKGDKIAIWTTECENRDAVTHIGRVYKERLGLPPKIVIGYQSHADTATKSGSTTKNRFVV
Sequence of Eukaryotic translation initiation factor 4E (Mus musculus) + Eukaryotic translation initiation factor 4 gamma 1 (Homo sapiens) (Q04637 whole entry, looked up, the tested form may be a part): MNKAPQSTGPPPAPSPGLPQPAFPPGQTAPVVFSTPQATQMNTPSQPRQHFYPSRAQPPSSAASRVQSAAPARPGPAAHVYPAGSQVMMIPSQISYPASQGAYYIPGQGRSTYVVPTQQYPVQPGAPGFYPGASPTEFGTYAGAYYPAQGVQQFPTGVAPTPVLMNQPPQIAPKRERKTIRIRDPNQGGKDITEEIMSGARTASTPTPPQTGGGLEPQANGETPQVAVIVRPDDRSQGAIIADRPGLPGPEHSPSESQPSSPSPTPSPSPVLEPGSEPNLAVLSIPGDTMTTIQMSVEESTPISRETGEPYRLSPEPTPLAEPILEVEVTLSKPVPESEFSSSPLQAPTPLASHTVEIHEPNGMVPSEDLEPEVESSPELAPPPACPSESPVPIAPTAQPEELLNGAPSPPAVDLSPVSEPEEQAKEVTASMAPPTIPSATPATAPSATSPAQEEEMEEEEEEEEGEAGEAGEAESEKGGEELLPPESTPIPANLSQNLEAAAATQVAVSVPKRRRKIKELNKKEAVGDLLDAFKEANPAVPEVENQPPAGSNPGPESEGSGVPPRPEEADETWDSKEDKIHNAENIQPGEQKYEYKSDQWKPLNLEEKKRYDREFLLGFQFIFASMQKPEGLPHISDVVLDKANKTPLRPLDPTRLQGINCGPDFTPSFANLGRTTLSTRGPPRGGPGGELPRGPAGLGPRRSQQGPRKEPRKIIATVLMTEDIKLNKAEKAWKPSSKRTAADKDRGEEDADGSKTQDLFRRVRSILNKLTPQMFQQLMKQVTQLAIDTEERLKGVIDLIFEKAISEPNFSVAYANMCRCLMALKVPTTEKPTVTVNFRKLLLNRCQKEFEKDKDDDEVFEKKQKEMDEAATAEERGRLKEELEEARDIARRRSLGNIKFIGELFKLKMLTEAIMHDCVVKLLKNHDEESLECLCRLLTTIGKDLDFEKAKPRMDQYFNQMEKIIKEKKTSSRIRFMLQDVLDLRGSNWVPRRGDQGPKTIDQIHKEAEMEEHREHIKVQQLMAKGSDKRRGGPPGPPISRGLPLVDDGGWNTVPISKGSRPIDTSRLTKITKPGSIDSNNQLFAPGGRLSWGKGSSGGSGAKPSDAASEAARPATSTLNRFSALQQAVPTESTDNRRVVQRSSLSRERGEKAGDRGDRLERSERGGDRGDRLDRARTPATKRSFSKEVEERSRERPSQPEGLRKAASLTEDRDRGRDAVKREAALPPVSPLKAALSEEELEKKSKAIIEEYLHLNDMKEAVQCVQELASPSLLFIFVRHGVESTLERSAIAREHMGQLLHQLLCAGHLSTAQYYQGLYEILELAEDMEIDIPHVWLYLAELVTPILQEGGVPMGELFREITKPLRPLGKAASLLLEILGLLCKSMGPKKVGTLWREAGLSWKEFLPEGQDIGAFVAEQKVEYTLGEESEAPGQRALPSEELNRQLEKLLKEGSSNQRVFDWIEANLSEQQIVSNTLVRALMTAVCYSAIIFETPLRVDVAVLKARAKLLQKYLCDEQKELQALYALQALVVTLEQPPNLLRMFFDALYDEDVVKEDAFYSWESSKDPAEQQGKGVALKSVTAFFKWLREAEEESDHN
Compound `O=C(Cn1cnc2c(cnn2-c2ccccc2)c1=O)NCc1ccccc1` has an inhibition of -7.03%.
Work on `CCOc1cc(C(=O)OCC(=O)Nc2cccc(C)c2)ccc1OCC(=O)N1CCOCC1` yielded an inhibition of 0.63%.
Work on `CN(C(=O)Nc1ccc(Cl)cc1)n1cnc2ccccc2c1=O` yielded an inhibition of -1.03%.
`COCc1cc(=O)[nH]c(-c2ccc(C(F)(F)F)cc2)n1` showed an inhibition of -4.61%.
Compound `C/C(=N\OCC(=O)O)c1ccc(Cl)cc1` has an inhibition of 1.37%.
`CCOC(=O)CCCNC(=O)COC(=O)c1cc(Br)c(Br)s1` was tested, and the inhibition was -0.44%.
With `Cc1ccnc(NC(=O)C(C)N2C(=O)c3ccccc3C2=O)c1` (stereo unspecified) the inhibition was 1.43%.
With `N/C(=N\S(=O)(=O)c1cc(C(F)(F)F)cc(C(F)(F)F)c1)c1cccs1` the inhibition was 0.14%.
`CC1=C/C(=N\OS(=O)(=O)c2ccccc2)C=CC1=O` gave an inhibition of 17.7%.
With `COCc1c(N)c(C)nc(Cl)c1C#N` the inhibition was 33.5% (active).
Work on `CCc1cccc(C)c1NC(=S)N(CCCN1CCN(C)CC1)Cc1cccs1` yielded an inhibition of -3.86%.
In the case of `Cc1c(C(=O)N/N=C/c2ccccc2)[nH]c2c([N+](=O)[O-])cccc12`, the inhibition is reported as 94.2% (active).
In the case of `CC(C)(C)NC(=O)Cn1cnc2cc([N+](=O)[O-])ccc2c1=O`, the inhibition is reported as 6.94%.
Compound `CCN1CCN(C(c2cccnc2)c2cc(Cl)c3cccnc3c2O)CC1` (stereo unspecified) has an inhibition of 15.4%.
For `CC(C)CNc1ncnc2c1cnn2Cc1ccc(Cl)cc1`, the inhibition was -0.57%.
`Cc1cc(C(=O)N/N=C/c2ccccc2[N+](=O)[O-])c(C)o1` was tested, and the inhibition was 2.6%.
With `Cc1[nH]n(C)c(=O)c1C(=O)c1c(-c2c(Cl)cccc2Cl)noc1C` the inhibition was -1.16%.
`Cc1ccc(S(=O)(=O)NC(=O)N2CCCN(Cc3ccc(F)cc3)CC2)cc1` was tested, and the inhibition was 0.62%.
For `CN(c1ccccc1)S(=O)(=O)c1ccc(Cl)c(C(=O)OCC(=O)N2CCOCC2)c1`, the inhibition was -1.49%.
In the case of `O=C(Cn1cnc2cc([N+](=O)[O-])ccc2c1=O)NC(=O)NCc1ccccc1`, the inhibition is reported as 90.5% (active).
With `CC(C)=C(NC(=O)c1ccccc1)C(=O)N/N=C(\C)c1ccccc1O` the inhibition was 2.96%.
Work on `CCOC(=O)c1c(NC(=O)CSc2nnc(CNc3ccc(C)cc3C)o2)sc(C)c1C` yielded an inhibition of -0.54%.
Work on `CNc1ccc(NC(C)=O)cc1[N+](=O)[O-]` yielded an inhibition of -0.25%.
In the case of `CCCn1nc2cc(C(=O)NCc3ccccc3)ccc2c1OCC`, the inhibition is reported as 5.83%.
`Nc1ccc(S(=O)(=O)Nc2nccc(/C=C/c3ccc(Br)s3)n2)cc1` gave an inhibition of 0.68%.
Compound `O=C(c1ccc(F)cc1)N1CCCC(c2nc(-c3cccs3)no2)C1` (stereo unspecified) has an inhibition of 3.08%.
In the case of `Cc1cc(-c2n[nH]c(=S)n2/N=C/c2ccco2)n[nH]1`, the inhibition is reported as -0.15%.
Work on `CCSc1nc(C)c(CCOc2cccc(C)c2)c(=O)[nH]1` yielded an inhibition of -0.93%.
`CCOC(=O)N1CCC(=NNC(N)=O)CC1` showed an inhibition of 2.99%.
With `CCCCn1c(O)c(N=NC(=O)Cn2c(C(F)(F)F)nc3ccccc32)c2ccccc21` the inhibition was 16%.
With `COC(=O)/C=C(\Oc1ccccc1)C1(O)CCCCC1` the inhibition was 3.79%.
Work on `CC1=CC2=NC(=O)/C(=C/c3coc4ccccc4c3=O)C(=N)N2O1` yielded an inhibition of -3.42%.
For `CCN(Cc1ccccc1)C(=O)CN1C(=S)NC(C)(C)CC1C` (stereo unspecified), the inhibition was -8.44%.
Compound `COc1ccc(-c2nn(-c3ccccc3)cc2/C=C\C(=O)N2CCOCC2)cc1[N+](=O)[O-]` has an inhibition of 1.3%.
With `CCn1c(=O)c([N+](=O)[O-])c(NCc2ccc3c(c2)OCO3)c2ccccc21` the inhibition was -2.34%.
Work on `CCn1c(SCC(=O)N/N=C/c2ccccc2OCC(=O)O)nnc1-c1ccc(C(C)(C)C)cc1` yielded an inhibition of -4.63%.
For `O=C(Cc1cccs1)Nc1nnc(C2CC2)s1`, the inhibition was -4.66%.
`Cc1ccc(-n2ccc(=O)c(C(=O)O)n2)cc1` showed an inhibition of 1.06%.
Work on `Cc1ccnc(NC(=O)CCCOc2ccccc2)c1` yielded an inhibition of 3.5%.
In the case of `Cc1cc(C)c2c(c1)cc(C)c1nnc(SCC(=O)Nc3cc(C)on3)n12`, the inhibition is reported as 0.38%.
Work on `COc1ccc(N2CCN(C(=O)/C(C#N)=C/c3ccccc3)CC2)cc1` yielded an inhibition of 1.4%.
`O=C(N/N=C/c1ccc([N+](=O)[O-])o1)c1cccc(S(=O)(=O)N2CCOCC2)c1` showed an inhibition of 0.27%.
For `O=C(Cc1c[nH]c2ccccc12)OCCOC(=O)Cc1c[nH]c2ccccc12`, the inhibition was 0.18%.
Work on `Cc1ccc(OS(=O)(=O)c2ccc(-c3csc(C)n3)s2)c(C)c1` yielded an inhibition of -1.07%.
`C=CCn1c(-c2ccccc2OCC)n[nH]c1=S` gave an inhibition of -7.58%.
With `O=[N+]([O-])c1cccc(-c2nnc3c4ccccc4c4ccccc4n23)c1` the inhibition was 13.6%.
`COc1ccccc1NC(=O)CSc1nc2sc(C)c(C)c2c(=O)n1Cc1ccco1` gave an inhibition of -13.8%.
`Oc1c(C(c2ccccn2)N2CCOCC2)ccc2cccnc12` (stereo unspecified) showed an inhibition of 5.26%.
Work on `C=CCn1c(-c2sc(-c3ccccc3)nc2C)n[nH]c1=S` yielded an inhibition of 3.95%.
Compound `O=C(NNS(=O)(=O)c1ccccc1C(F)(F)F)c1cc2ncc(C(F)(F)F)cc2s1` has an inhibition of 9.76%.
`N/C(=N\S(=O)(=O)c1ccc(Cl)cc1)N1CCOCC1` was tested, and the inhibition was -0.17%.
With `COc1ccnc(Oc2ccccc2)n1` the inhibition was 15.9%.
In the case of `O=S(=O)(NCCOc1cccc2cccnc12)c1ccc(F)cc1`, the inhibition is reported as -10.8%.
`COc1ccc(-c2ccc(OC(=O)NC3CCS(=O)(=O)C3)cc2)cc1` (stereo unspecified) was tested, and the inhibition was 2.9%.
For `COC(=O)Cn1c(O)c(N=NC(=O)OC)c2ccccc21`, the inhibition was 94.3% (active).
`Cc1c(-c2cccc(Cl)c2)nc2ccccc2c1C(=O)OCC(=O)N(C)C1CCS(=O)(=O)C1` (stereo unspecified) was tested, and the inhibition was 2.67%.
In the case of `NC(N)=Nc1nc2ccc(Br)cc2c(=O)[nH]1`, the inhibition is reported as -3.42%.
For `CCc1ccc(N(CC(=O)Nc2sc3c(c2C(=O)OC)CCCC3)S(C)(=O)=O)cc1`, the inhibition was 1.86%.
In the case of `O=C1Nc2cc(Cl)c(Cl)cc2N(O)N1c1ccccc1Cl`, the inhibition is reported as 0.39%.
`Cc1cc(C)n(-c2nnc(N3CCN(c4ccccc4)CC3)nn2)n1` was tested, and the inhibition was 1.58%.
With `CCOC(=O)N1CCN(C(c2cccnc2)c2ccc3cccnc3c2O)CC1` (stereo unspecified) the inhibition was 41.4% [fluorescence artefact?] (active).
